The source of these data is PubChem BioAssay AID1851 (National Center for Advancing Translational Sciences (NCATS), 2009).

Screen size: about 16,000 compounds; about 2,600 (16%) were called active. Inconclusive results (about 20%) are left out. Calls follow the shape of the dose curve; as a rule, active = well fitted curve in the direction sought with a large enough effect; inconclusive = small, poorly fitted or top-dose-only effect, or effect the other way; inactive = no such curve, though single readings can be large or run the other way. Not all results are given here.
% is scaled to controls: 0 for no effect and ±100 for the full control effect.

The target of the assay is Cytochrome P450 2D6 (Homo sapiens) (UniProt P10635). The experiment in a line: Cytochrome panel assay with activity outcomes. The conditions noted are these: recombinant CYP, pro-luciferin dealkylation, luminescence, p450-cyp2d6; series mostly up to 57.1 µM.
Chain of Cytochrome P450 2D6 (Homo sapiens) (P10635 whole entry, looked up): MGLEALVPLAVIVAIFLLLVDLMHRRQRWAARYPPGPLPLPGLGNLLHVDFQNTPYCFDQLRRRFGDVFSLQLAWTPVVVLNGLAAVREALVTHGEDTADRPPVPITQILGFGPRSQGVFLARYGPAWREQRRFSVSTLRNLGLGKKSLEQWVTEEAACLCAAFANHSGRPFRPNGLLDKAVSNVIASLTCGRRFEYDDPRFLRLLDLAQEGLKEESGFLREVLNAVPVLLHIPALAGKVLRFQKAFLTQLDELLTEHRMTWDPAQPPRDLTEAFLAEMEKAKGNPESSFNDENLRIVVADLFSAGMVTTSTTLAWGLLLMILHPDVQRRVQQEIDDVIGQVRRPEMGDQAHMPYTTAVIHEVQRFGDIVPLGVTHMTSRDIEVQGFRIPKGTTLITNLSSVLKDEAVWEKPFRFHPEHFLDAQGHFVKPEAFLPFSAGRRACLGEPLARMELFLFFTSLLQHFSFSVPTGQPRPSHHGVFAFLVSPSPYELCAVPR
Consider `COC(=O)Cn1cnc(=O)c(C#N)c1/C=C/N(C)C`, for which the AC50 entry was “inactive”.
For the compound `COc1ccc2[nH]cc(CCNc3nc(-c4ccoc4)nc4ccccc34)c2c1`, the AC50 is 12.6 µM (active).
In the case of `COC(=O)C/C=C\[C@@H](C)[C@@H](/C=N\OC[C@@H]1O[C@H](c2ccccc2)C=C[C@@H]1Oc1ccc(OC)cc1)OC`, the activity, negative = inhibition was -17.7% [at 11.4 µM] (inactive).
Regarding `CN1CCN(c2ccnc(-c3cccc(NS(C)(=O)=O)c3)n2)CC1`, the AC50 entry is “inactive”.
As to `CC(C)=CCc1c2c(c3occ(-c4ccc(O)c(O)c4)c(=O)c3c1O)C=CC(C)(C)O2`, the activity, negative = inhibition is -0.0819% [at 11.4 µM] (inactive).
For `Cn1cccc1C(=O)N1CCC2(CC1)CN(c1ccccn1)C2`, the AC50 result is “inactive”.
Take `Clc1ccccc1-c1nc(NC2CCNCC2)c2ccccc2n1`: the AC50 entry was “inactive”.
On to `Cc1ccccc1OCCNC(=S)Nc1ccccc1`, for which the AC50 entry was “inactive”.
On to `Cc1cc(O)c(/C=N/Nc2cccc(Cl)c2)c(=O)o1`, for which the half-maximal activity concentration (AC50) is 0.158 µM (active).
`CN1CCN(c2ccnc(-c3ccc(N(C)C)cc3)n2)CC1`: the AC50 entry was “inactive”.
As to `O=C(c1cnccn1)N1CCC2(CC1)CN(Cc1cc(C(F)(F)F)cc(C(F)(F)F)c1)C2`, the AC50 was 0.398 µM (active).
On to `C/C=C\C(=O)N(CC)c1ccccc1C`, for which the activity, negative = inhibition was 5.93% [at 25.6 µM] (inactive).
Take `O=c1c(-c2ccccc2)nc2cncnc2n1C1CC1`: the AC50 result was “inactive”.
With `COC(=O)C/C=C\[C@@H](C)[C@@H](/C=N\OC[C@@H](C)[C@H](OCc1ccccc1)C(C)C)OC`, the activity, negative = inhibition was -9.09% [at 11.4 µM] (inactive).
For `O=C(Cn1ccnc1[N+](=O)[O-])NCCO`, the activity, negative = inhibition is 2.93% [at 25.6 µM] (inactive).
For `CC(=O)OC[C@@H]1O[C@@H](O/N=C2/C[C@@H](O)[C@@H](O)[C@@H]3[C@@H]4C(=O)N(C(C)(C)C)C(=O)[C@H]4CC[C@@H]23)[C@H](OC(C)=O)[C@H](OC(C)=O)[C@@H]1OC(C)=O`, the activity, negative = inhibition is -13.3% [at 11.4 µM] (inactive).
Regarding `CCn1c(=O)c2c(nc3n2CCS3)n(C)c1=O`, the AC50 result was “inactive”.
On to `Cc1ccc(-n2c(-c3ccccc3)cc(=O)nc2C)cc1`, for which the AC50 result was “inactive”.
On to `O=c1c2c(n3cnnc3n1-c1ccccc1)-c1ccccc1CC21CCCCC1`, for which the AC50 result is “inactive”.
The same measure, in the same setting: in the case of `COc1ccc(Cl)cc1C(=O)Nn1cnc2ccccc2c1=O` it was “inactive”.
Same read-out and setting: in the case of `COc1ccccc1CNc1ccnc(-c2ccoc2)n1` it was 15.8 µM (active); in that of `O=c1c(-c2cc(F)cc(F)c2)nc2cnc(N3CCNCC3)nc2n1C1CC1`, “inactive”; in that of `COc1cc(OC)cc(C(=O)Nc2ccccc2C(=O)N2CCCC2)c1`, “inactive”.
The same measure, in the same setting: under `Fc1cc2nc(-c3ccncc3)[nH]c2cc1F` stands 12.6 µM (active); under `Cc1ccc(CS(=O)(=O)CCC(=O)NCc2cccs2)cc1`, 11.2 µM (active); under `O=C(Nc1nnc(C2CC2)s1)c1cc(S(=O)(=O)N2CCN(c3ccccc3)CC2)ccc1Cl`, “inactive”.
`Cc1cnn(-c2cc(N/N=C/c3ccccc3)ncn2)c1`: the AC50 entry was “inactive”.
With `CNNCc1ccc(C(=O)NC(C)C)cc1`, the AC50 entry is “inactive”.
On to `CC(=O)OCC(=O)[C@@]1(O)CC[C@@H]2[C@H]3CCC4=CC(=O)CC[C@]4(C)[C@]3(F)[C@@H](O)C[C@@]21C`, for which the AC50 entry is “inactive”.
On to `Cn1cccc1C(=O)N1CCC[C@@]2(CCN(c3ccccc3)C2)C1`, for which the AC50 entry was “inactive”.
As to `Cc1cc(C)n(-c2nc(NC(C)(C)C)nc(NC(C)(C)C)n2)n1`, the AC50 entry was “inactive”.
For the compound `COC(=O)/C=C/CSC1=N/C(=C/c2ccc(-n3cncn3)cc2)C(=O)N1`, the AC50 was 14.1 µM (active).
Still for that read-out and setting: in the case of `CCCn1c(=O)c2[nH]c(-c3ccc(OCC(=O)NCCN)cc3)nc2n(CCC)c1=O` it was “inactive”; in that of `Cc1ccc2cc3cc(C(=O)N4CCCCC4C)oc3nc2c1` (stereo not given), “inactive”.
`CCOC(=O)c1[nH]c2cc3c(cc2c1NC(=O)CN1CCc2ccccc2C1)OCO3`: the AC50 was 3.55 µM (active).
`C=CC[C@@H]1C=C[C@H](O/N=C(\C)CCN2CCc3nc(-c4ccccc4)c(-c4ccccc4)cc3C2)[C@H](CO)O1`: the activity, negative = inhibition was 0.49% [at 11.4 µM] (inactive).
On to `CN(C(=O)CN(CCO)CC(=O)N(C)C(C)(C)Cc1ccccc1)C(C)(C)Cc1ccccc1`, for which the AC50 was 3.16 µM (active).
Regarding `Cc1cc(C)nc(SCc2nnc(SCC(N)=O)n2Cc2ccco2)n1`, the AC50 result is “inactive”.
As for `Cc1cccc(NC(=S)NNC(=O)CC(C)O)c1C` (stereo not given), the AC50 entry is “inactive”.
For the compound `CC(C)(C)c1cc(C(=O)O)c(CN2CCCCC2)o1`, the AC50 result was “inactive”.
The same measure, in the same setting: in the case of `COCCn1c(=O)c(CCc2ccccc2)nc2cnc(OC)nc21` it was “inactive”.
On to `Nc1c(S(=O)(=O)O)cc(Nc2cccc(S(N)(=O)=O)c2)c2c1C(=O)c1ccccc1C2=O`, for which the activity, negative = inhibition was -9.77% [at 11.4 µM] (inactive).
For `Nc1cccc2cc(S(=O)(=O)Nc3ccc(C(=O)O)cc3)ccc12`, the activity, negative = inhibition is 4.25% [at 11.4 µM] (inactive).
`COc1cnc(-c2ccccc2)nc1Oc1cccc(C)c1`: the AC50 result was “inactive”.
The same measure, in the same setting: under `COC(=O)c1ccc(NC(=O)c2cc3sccc3n2C)cc1` stands “inactive”.
Take `COC(=O)C1=C(C)NC(C)=C(C(=O)OC(C)C)C1c1cccc2nonc12` (stereo not given): the AC50 entry is “inactive”.
Take `COCC(=O)N1CCC2(CC1)CN(C(=O)Nc1cccc(F)c1)C2`: the AC50 entry was “inactive”.
Regarding `O=C(c1ccc([N+](=O)[O-])cc1)n1nc(-c2ccccc2)nc1NCc1ccccc1`, the AC50 entry was “inactive”.
As to `COCC(=O)N1CCC2(CCCN(C(=O)Nc3cccc(C#N)c3)C2)CC1`, the AC50 result was “inactive”.
As to `CCn1c2ccccc2c2cnc(N=CN(C)C)c(C#N)c21`, the AC50 was 1.41 µM (active).
In the case of `COc1cc(C)nc(N2CCCC(C(=O)Nc3cc(Cl)ccc3OC)C2)n1` (stereo not given), the AC50 entry was “inactive”.
For the compound `FC(F)(F)c1nc(-c2ccncc2)ncc1-c1nnnn1-c1ccccc1`, the AC50 entry was “inactive”.
`OC[C@H]1NC[C@H](O)[C@@H](O)[C@H]1O`: the AC50 result was “inactive”.
Turning to `CCNS(=O)(=O)c1ccc(NC(=O)c2cc(C(F)(F)F)nn2C)cc1`, the AC50 entry was “inactive”.
Turning to `O=S(=O)(O)c1ccc2c(N=Nc3cccc4ccccc34)c(O)c(S(=O)(=O)O)cc2c1`, the activity, negative = inhibition is 5.03% [at 11.4 µM] (inactive).
Turning to `N#Cc1cccc(NC(=O)N2CCCC3(CCN(C(=O)c4ccco4)CC3)C2)c1`, the AC50 entry was “inactive”.
On the same count and under the same terms, under `Cc1nc(S(=O)(=O)N2CCOCC2)c(C#N)c(C)c1Cl` stands “inactive”.
`CC1CC(=O)c2cnc(N)nc2C1` (stereo not given): the AC50 result was “inactive”.
Consider `COc1ccc(NC(=O)CN2c3cccc4cccc(c34)S2(=O)=O)cc1`, for which the AC50 entry was “inactive”.
The same measure, in the same setting: in the case of `Cn1cc(C(=O)N/N=C/C(Br)=C\c2ccccc2)ccc1=O` it was “inactive”.
As to `CCCCCN(CCCCC)C(=O)[C@H](CCC(=O)O)NC(=O)c1ccc(Cl)c(Cl)c1`, the AC50 result was “inactive”.
`COc1ccc(Oc2ncc3nc(-c4ccc(Cl)cc4)c(=O)n(C)c3n2)cc1`: the AC50 entry is “inactive”.
Turning to `CCNc1ncc2nc(CCc3ccccc3)c(=O)n(-c3ccccc3)c2n1`, the AC50 is 0.1 µM (active).
With `CN1CC[C@@]2(CCCN(C(=O)c3cccn3C)C2)C1`, the AC50 result was “inactive”.
As for `COC(=O)COc1ccsc1C(=O)OC`, the AC50 result was “inactive”.
As for `CC(C)(C)COS(=O)OCC(C)(C)C`, the activity, negative = inhibition is -1.05% [at 11.4 µM] (inactive).
Take `CCc1cc2c(=O)[nH]cnc2s1`: the AC50 entry is “inactive”.
On to `CCCCCCCCCCCC1=C(O)C(=O)C=C(O)C1=O`, for which the AC50 was 2 µM (active).
For `O=C1C(=O)N(Cc2ccc(Cl)c(Cl)c2)c2ccccc21`, the AC50 was 3.98 µM (active).
On the same count and under the same terms, under `Cc1cccc(NC(=O)CSc2nc(-c3ccccc3)c(C#N)c(=O)[nH]2)c1C` stands “inactive”.
Same read-out and setting: in the case of `Cc1ccc(COc2coc(CO)cc2=O)cc1` it was “inactive”; in that of `COc1ccc(N2CCN(C(=O)CSc3nnc4c5cc(C)ccc5n(C)c4n3)CC2)cc1`, “inactive”.
On to `Nc1nc2c(ncn2COCCO)c(=O)[nH]1`, for which the AC50 entry was “inactive”.
Same read-out and setting: under `COCCn1c(=O)c(C)nc2cnc(Oc3ccc(OC)cc3)nc21` stands “inactive”.
The same measure, in the same setting: under `CCCc1nnc(NC(=O)CCC(=O)NCc2ccccc2OC)s1` stands “inactive”; under `CCc1ccc(/C=C\C(=O)N2CCc3ccccc3C2)cc1`, “inactive”.
Consider `COc1ccc(C(=O)[C@H](Br)[C@H](Br)C(=O)O)cc1`, for which the activity, negative = inhibition is -14.6% [at 11.4 µM] (inactive).
On to `Cc1ccc(S(=O)(=O)/C(C#N)=C/c2c(N3CC(C)OC(C)C3)nc3ccccn3c2=O)cc1` (stereo not given), for which the AC50 result is “inactive”.
As to `Cc1nc2ccccc2nc(C)c1=NO`, the AC50 result was “inactive”.
Turning to `Cn1c(=O)cc(OCC(=O)NCc2cccnc2)c2ccccc21`, the AC50 entry was “inactive”.
With `O=C(N/N=C/c1ccc(O)cc1)c1csc2ccccc12`, the AC50 result was “inactive”.
On the same count and under the same terms, in the case of `O=C(NC1CCN(Cc2ccccc2)CC1)c1ccc(I)cc1` it was 12.6 µM (active).
As to `COc1ccc(Oc2nc(C)cc(C)c2S(C)(=O)=O)cc1`, the AC50 result is “inactive”.
The same measure, in the same setting: in the case of `COc1ccc2c(c1)c(CC(=O)O)c(C)n2Cc1ccc(Cl)cc1` it was “inactive”.
Turning to `C1CCc2c(nc3nnnn3c2NC2CCCC2)C1`, the AC50 entry was “inactive”.
For the compound `O=C(O)[C@H](Cc1ccc(O)c([N+](=O)[O-])c1)N1C(=O)c2ccccc2C1=O`, the activity, negative = inhibition is 6.61% [at 11.4 µM] (inactive).
Turning to `COc1ccccc1C(=O)N/C(=C/c1ccc(Br)cc1)C(=O)NCC(=O)O`, the AC50 result is “inactive”.
As for `COc1cccc(Nc2ncc3nc(C)c(=O)n(C4CC4)c3n2)c1`, the AC50 entry is “inactive”.
Turning to `COc1ccccc1CN1CCCC2(CCN(C(C)=O)CC2)C1`, the AC50 is 3.16 µM (active).
As to `Cc1nc2ncnn2c(C)c1CCC(=O)NC(C)c1ccc2c(c1)OCCO2` (stereo not given), the AC50 entry was “inactive”.
On the same count and under the same terms, under `CCCCCCCCCCCCC/C=C\[C@@H](O)[C@@H](N)CO` stands 15.8 µM (active).
As for `O=C(c1ccco1)N1CCC2(CCCN(Cc3ccccc3)C2)CC1`, the AC50 entry is “inactive”.
In the case of `Cc1ccc(NC(=O)CC2CS(=O)(=O)CC2CC(=O)Nc2ccc(C)c(C)c2)cc1C` (stereo not given), the AC50 result is “inactive”.
Take `COc1cc(/C=C(/NC(=O)c2ccccc2Cl)C(=O)O)cc(OC)c1OC`: the AC50 result is “inactive”.
Consider `NS(=O)(=O)c1ccc(NCc2nc3ccccc3[nH]2)cc1`, for which the activity, negative = inhibition was -10.2% [at 11.4 µM] (inactive).

A word on the AC50: it is the concentration at which the activity in the assay is half-maximal.
